Reference: PubChem BioAssay (Tox21)
Inconclusive results are not listed. The source made the active and inactive calls. Unless noted, calls follow the shape of the dose curve; as a rule, active = well fitted curve in the direction sought with a large enough effect in the repeat runs; inconclusive = weak or mixed curves; inactive = no such curve, though single readings can be large; an effect the other way counts as inactive or inconclusive.

Legend:
[1] = qHTS assay to identify aromatase inhibitors - cell viability counter screen (AID 743084);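 also: cells stimulated with testosterone during compound exposure; nearly all actives have a fitted effect of over 55% in size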; also: potency is read from the fitted curve at half-maximal effect
[2] = qHTS assay to identify small molecule that activate the aryl hydrocarbon receptor (AhR) signaling pathway - cell viability counter screen (AID 743086);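 also: HepG2 liver cells carrying the AhR DRE luciferase reporter; series mostly up to about 70 µM; nearly all actives have a fitted effect of over 45% in size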
Method in brief: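 HepG2-AhR-luc (HG2L7.5c1) cells, 4000/well, were preincubated 5 h at 37C, exposed to compound in qHTS format for 24 hr at 37C, then given CellTiter-Fluor for 30 min; viability was read as fluorescence in the reporter wells.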

[3] = target: Peroxisome proliferator-activated receptor gamma (Homo sapiens) (UniProt P37231); test: qHTS assay to identify small molecule agonists of the peroxisome proliferator-activated receptor gamma (PPARg) signaling pathway (AID 743094; active = well fitted activation curve with a large enough effect in the signal ratio in the repeat runs, not every such curve was filed as active; the % refers to the signal ratio)
Chain of Peroxisome proliferator-activated receptor gamma (Homo sapiens) (P37231 whole entry, looked up): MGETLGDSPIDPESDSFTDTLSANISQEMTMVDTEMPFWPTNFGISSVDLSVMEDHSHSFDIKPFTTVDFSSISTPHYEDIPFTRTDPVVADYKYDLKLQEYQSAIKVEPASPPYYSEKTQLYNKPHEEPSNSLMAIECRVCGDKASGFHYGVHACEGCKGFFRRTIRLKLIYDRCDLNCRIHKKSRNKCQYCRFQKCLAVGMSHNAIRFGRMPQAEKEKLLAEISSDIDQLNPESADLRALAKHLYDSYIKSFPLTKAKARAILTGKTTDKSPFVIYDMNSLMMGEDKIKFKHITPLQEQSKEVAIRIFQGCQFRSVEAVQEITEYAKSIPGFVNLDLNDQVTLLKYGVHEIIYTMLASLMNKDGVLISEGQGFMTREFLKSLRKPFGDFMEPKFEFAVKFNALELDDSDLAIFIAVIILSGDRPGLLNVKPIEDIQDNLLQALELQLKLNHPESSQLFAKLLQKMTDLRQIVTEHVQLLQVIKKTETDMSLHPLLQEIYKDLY
Method in brief: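 Agonist activity was taken from a beta-lactamase reporter (FRET substrate, 1 h at room temperature) in HEK293H cells carrying a PPARg UAS-bla construct. Compounds in DMSO were incubated 17 h at 37C after a 5 h cell pre-incubation.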

[4] = target: Peroxisome proliferator-activated receptor gamma (Homo sapiens) (UniProt P37231); test: qHTS assay to identify small molecule antagonists of the peroxisome proliferator-activated receptor gamma (PPARg) signaling pathway (AID 743191; calls by dose curve; also: series mostly up to about 63 µM; nearly all actives have a fitted effect of over 30% in size)
Method in brief: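 GeneBLAzer PPARg UAS-bla HEK293H cells carrying a UAS-driven beta-lactamase reporter were plated at 3000 cells/well, preincubated 5 h at 37C, then given compound for 17 h at 37C; LiveBLAzer B/G FRET substrate was read after 1 h at room temperature.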

[5] = qHTS assay to identify small molecule antagonists of the peroxisome proliferator-activated receptor gamma (PPARg) signaling pathway - cell viability counter screen (AID 743194); also: nearly all actives have a fitted effect of over 55% in size
Method in brief: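 PPARg-UAS-bla HEK293H cells were plated, rested 5 h at 37 C, then treated with compounds plus rosiglitazone (50 nM final) for 17 h at 37 C; viability was then read by CellTiter-Glo luminescence after 30 min at room temperature.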

[6] = qHTS assay for small molecule agonists of the antioxidant response element (ARE) signaling pathway (AID 743202; active = well fitted activation curve with a large enough effect in the signal ratio in the repeat runs, not every such curve was filed as active; the % refers to the signal ratio)
Method in brief: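 Following a 16 h, 37 C exposure of reporter HepG2 cells (ARE-driven beta-lactamase, 2,000 cells/well) to compounds, FRET substrate was applied for 2 h at room temperature and fluorescence intensity recorded.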

[7] = qHTS assay for small molecule agonists of the antioxidant response element (ARE) signaling pathway - cell viability counter screen (AID 743203; calls by dose curve; also: nearly all actives have a fitted effect of over 55% in size; also: potency is read from the fitted curve at half-maximal effect)
Method in brief: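 Viability counter screen: CellTiter-Glo luminescence, read after 30 min at room temperature, in ARE-bla HepG2 wells. Compound exposure lasted 16 h at 37C/5% CO2, following a 5 h pre-incubation of the cells after plating.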

[8] = qHTS assay for small molecule activators of the heat shock response signaling pathway - cell viability counter screen (AID 743209); also: nearly all actives have a fitted effect of over 50% in size
Method in brief: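 Cytotoxicity counter screen run in the same wells as the heat-shock bla reporter assay: HeLa HSE-bla cells, 5 h compound exposure at 37 C, viability read by CellTiter-Glo luminescence.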

[9] = qHTS assay for small molecule activators of the heat shock response signaling pathway (AID 743210; active = well fitted activation curve with a large enough effect in the signal ratio in the repeat runs, with a control signal flat, not every such curve was filed as active; the % refers to the signal ratio; also: potency is read from the fitted curve at half-maximal effect; as to activation: series mostly up to about 63 µM)
Method in brief: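 Heat shock element–beta-lactamase HeLa reporter cells; qHTS with compounds for 5 h at 37 C; detection by FRET substrate fluorescence after 2.5 h at RT.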

[10] = qHTS assay to identify small molecule agonists of the peroxisome proliferator-activated receptor delta (PPARd) signaling pathway - cell viability counter screen (AID 743211); also: nearly all actives have a fitted effect of over 55% in size
Method in brief: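 Counter screen for cytotoxicity run in parallel with the PPARd reporter screen. Beta-lactamase reporter HEK293H cells exposed to compounds 17 h; ATP-based CellTiter-Glo luminescence quantified viability.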

[11] = target: Peroxisome proliferator-activated receptor delta (Homo sapiens) (UniProt Q03181); test: qHTS assay to identify small molecule agonists of the peroxisome proliferator-activated receptor delta (PPARd) signaling pathway (AID 743212; calls by dose curve)
Chain of Peroxisome proliferator-activated receptor delta (Homo sapiens) (Q03181 whole entry, looked up): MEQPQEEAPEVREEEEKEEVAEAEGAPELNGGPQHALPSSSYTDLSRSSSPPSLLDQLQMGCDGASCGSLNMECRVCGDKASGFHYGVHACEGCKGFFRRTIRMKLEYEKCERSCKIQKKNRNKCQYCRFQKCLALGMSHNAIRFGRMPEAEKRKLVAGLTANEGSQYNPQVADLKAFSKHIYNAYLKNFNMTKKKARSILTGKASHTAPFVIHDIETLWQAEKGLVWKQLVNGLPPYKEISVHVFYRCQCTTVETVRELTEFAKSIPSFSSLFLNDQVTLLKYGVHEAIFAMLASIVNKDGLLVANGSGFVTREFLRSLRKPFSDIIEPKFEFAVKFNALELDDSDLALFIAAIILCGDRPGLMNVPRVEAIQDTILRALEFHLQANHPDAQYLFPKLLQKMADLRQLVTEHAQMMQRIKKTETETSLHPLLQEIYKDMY
Method in brief: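 Beta-lactamase reporter read by fluorescence (LiveBLAzer B/G FRET, 2 h, room temperature). Test agents, in DMSO, incubated at 37 C with PPARd-bla HEK293H cells.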

[12] = qHTS assay to identify small molecule antagonists of the peroxisome proliferator-activated receptor delta (PPARd) signaling pathway - cell viability counter screen (AID 743213); also: nearly all actives have a fitted effect of over 50% in size
Method in brief: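 HEK293H PPARd UAS-bla cells, 5 h pre-incubation, compound + L165041 300 nM final, 17 h 37 C; B/G FRET substrate 2 h RT; then CellTiter-Glo 30 min RT, luminescence.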

[13] = target: Bile acid receptor (Homo sapiens) (UniProt Q96RI1); test: qHTS assay to identify small molecule antagonists of the farnesoid-X-receptor (FXR) signaling pathway (AID 743217; active = well fitted inhibition curve with a large enough effect in the signal ratio in the repeat runs, not every such curve was filed as active; the % refers to the signal ratio)
Chain of Bile acid receptor (Homo sapiens) (Q96RI1 whole entry, looked up): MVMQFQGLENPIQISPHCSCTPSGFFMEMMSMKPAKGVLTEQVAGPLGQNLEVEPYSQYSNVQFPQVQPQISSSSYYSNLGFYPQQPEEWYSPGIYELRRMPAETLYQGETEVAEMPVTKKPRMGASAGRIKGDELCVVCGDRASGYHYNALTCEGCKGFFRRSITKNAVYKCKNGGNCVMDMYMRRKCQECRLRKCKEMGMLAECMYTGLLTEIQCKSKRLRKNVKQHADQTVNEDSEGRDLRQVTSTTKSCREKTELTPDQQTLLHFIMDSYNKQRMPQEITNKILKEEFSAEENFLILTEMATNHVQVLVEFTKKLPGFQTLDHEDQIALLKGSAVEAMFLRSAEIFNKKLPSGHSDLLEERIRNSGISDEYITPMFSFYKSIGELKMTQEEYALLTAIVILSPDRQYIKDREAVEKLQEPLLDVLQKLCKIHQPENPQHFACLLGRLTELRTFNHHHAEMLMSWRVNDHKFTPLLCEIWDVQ
Method in brief: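 Antagonist mode: chenodeoxycholic acid at 50 uM final stimulates a UAS-driven beta-lactamase reporter in HEK 293T FXR-bla cells during 16 h, 37C compound exposure. Read-out is FRET substrate fluorescence after 2 h at room temperature.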

[14] = qHTS assay to identify small molecule agonists of the farnesoid-X-receptor (FXR) signaling pathway - cell viability counter screen (AID 743218); also: nearly all actives have a fitted effect of over 45% in size; also: potency is read from the fitted curve at half-maximal effect
Method in brief: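 Viability counter screen in the same wells: CellTiter-Glo luminescence, 30 min room-temperature incubation, measured after the beta-lactamase read. Cells were GeneBLAzer FXR-UAS-bla HEK 293T, compound-treated 16 h at 37C.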

[15] = target: Bile acid receptor (Homo sapiens) (UniProt Q96RI1); test: qHTS assay to identify small molecule agonists of the farnesoid-X-receptor (FXR) signaling pathway (AID 743220; active = well fitted activation curve with a large enough effect in the signal ratio in the repeat runs, not every such curve was filed as active; the % refers to the signal ratio)
Method in brief: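 FXR-UAS-bla HEK 293T cells carrying a UAS-driven beta-lactamase reporter were plated for 5 h at 37C/5% CO2, then exposed to DMSO-dissolved Tox21 10K compounds for 16 h at 37C. A LiveBLAzer B/G FRET substrate was loaded for 2 h at room temperature before fluorescence reading.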

[16] = qHTS assay to identify small molecule antagonists of the farnesoid-X-receptor (FXR) signaling pathway - cell viability counter screen (AID 743221; active = well fitted cell-killing curve with a large enough effect in the repeat runs, not every such curve was filed as active; also: nearly all actives have a fitted effect of over 50% in size)
Method in brief: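 Multiplexed counter screen: viability of FXR-bla HEK 293T cells under agonist stimulation by chenodeoxycholic acid (50 uM, final) and test compound for 16 h at 37 C, measured by CellTiter-Glo luminescence in the reporter wells.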

[17] = target: Vitamin D3 receptor (Homo sapiens) (UniProt P11473); test: qHTS assay to identify small molecule agonists of the vitamin D receptor (VDR) signaling pathway (AID 743222; calls by dose curve)
Chain of Vitamin D3 receptor (Homo sapiens) (P11473 whole entry, looked up): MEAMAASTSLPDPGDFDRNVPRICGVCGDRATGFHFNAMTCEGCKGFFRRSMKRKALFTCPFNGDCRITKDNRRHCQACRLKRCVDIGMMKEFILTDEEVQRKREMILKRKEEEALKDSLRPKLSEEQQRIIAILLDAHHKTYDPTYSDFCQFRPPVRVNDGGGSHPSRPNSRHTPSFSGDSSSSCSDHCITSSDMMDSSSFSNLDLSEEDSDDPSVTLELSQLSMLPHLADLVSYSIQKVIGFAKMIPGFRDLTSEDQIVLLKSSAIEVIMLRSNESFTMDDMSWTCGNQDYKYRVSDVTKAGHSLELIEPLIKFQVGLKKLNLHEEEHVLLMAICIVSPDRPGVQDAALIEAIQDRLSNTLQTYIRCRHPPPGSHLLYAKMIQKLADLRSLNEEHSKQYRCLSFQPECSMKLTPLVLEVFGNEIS
Method in brief: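 Agonist mode, beta-lactamase reporter: fluorescence from LiveBLAzer B/G FRET substrate (2 h, room temperature) read after 16 h compound treatment at 37 C of VDR-bla cells, which were pre-incubated 4 h after seeding.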

[18] = target: Vitamin D3 receptor (Homo sapiens) (UniProt P11473); test: qHTS assay to identify small molecule antagonists of the vitamin D receptor (VDR) signaling pathway (AID 743223; active = well fitted inhibition curve with a large enough effect in the signal ratio in the repeat runs, not every such curve was filed as active; the % refers to the signal ratio)
Method in brief: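 Cells carrying a VDR-driven beta-lactamase reporter (VDR-bla) were co-treated with compound and 3 nM final 1alpha,25-dihydroxyvitamin D3 for 16 h at 37C; reporter activity was measured as FRET substrate fluorescence after 2 h at room temperature.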

[19] = target: Peroxisome proliferator-activated receptor delta (Homo sapiens) (UniProt Q03181); test: qHTS assay to identify small molecule antagonists of the peroxisome proliferator-activated receptor delta (PPARd) signaling pathway (AID 743215; active = well fitted inhibition curve with a large enough effect in the signal ratio in the repeat runs, not every such curve was filed as active; the % refers to the signal ratio;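 also: cells stimulated with agonist L165041 at 300 nM final during compound exposure; series mostly up to about 62 µM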)
Method in brief: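 Agonist L165041 (300 nM final) added with compound to PPARd-bla HEK293H UAS-bla reporter cells; 17 h incubation at 37 C. Read-out: LiveBLAzer FRET substrate, 2 h at room temperature, fluorescence intensity.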

[20] = target: Aryl hydrocarbon receptor (Homo sapiens) (UniProt P35869); test: qHTS assay to identify small molecule that activate the aryl hydrocarbon receptor (AhR) signaling pathway (AID 743085);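 also: HG2L7.5c1 human HepG2 liver cells with stably integrated DRE-driven firefly reporter; series mostly up to about 70 µM; nearly all actives have a fitted effect of over 15% in size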
Chain of Aryl hydrocarbon receptor (Homo sapiens) (P35869 whole entry, looked up): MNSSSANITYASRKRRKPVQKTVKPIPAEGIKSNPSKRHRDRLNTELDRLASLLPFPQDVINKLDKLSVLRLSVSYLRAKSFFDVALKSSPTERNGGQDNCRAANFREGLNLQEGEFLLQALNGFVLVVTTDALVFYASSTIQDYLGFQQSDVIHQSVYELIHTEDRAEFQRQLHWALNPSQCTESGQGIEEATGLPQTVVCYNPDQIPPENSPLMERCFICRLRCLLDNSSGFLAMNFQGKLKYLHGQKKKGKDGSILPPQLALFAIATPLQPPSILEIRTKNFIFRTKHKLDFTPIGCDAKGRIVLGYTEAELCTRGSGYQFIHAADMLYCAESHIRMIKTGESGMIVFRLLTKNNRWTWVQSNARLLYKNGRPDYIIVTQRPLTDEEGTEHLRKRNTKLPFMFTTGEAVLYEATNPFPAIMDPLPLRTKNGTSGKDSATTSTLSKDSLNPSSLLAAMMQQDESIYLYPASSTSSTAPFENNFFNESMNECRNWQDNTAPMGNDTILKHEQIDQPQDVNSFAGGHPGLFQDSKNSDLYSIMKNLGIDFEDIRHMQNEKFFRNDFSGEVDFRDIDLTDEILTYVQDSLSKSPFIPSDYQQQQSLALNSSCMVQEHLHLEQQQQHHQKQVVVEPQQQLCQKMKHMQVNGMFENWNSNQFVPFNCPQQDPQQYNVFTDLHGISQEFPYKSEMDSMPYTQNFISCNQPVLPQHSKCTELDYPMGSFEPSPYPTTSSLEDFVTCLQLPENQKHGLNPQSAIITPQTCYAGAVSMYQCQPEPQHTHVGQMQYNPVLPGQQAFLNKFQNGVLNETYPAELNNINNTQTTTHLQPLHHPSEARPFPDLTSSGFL
Method in brief: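 Compounds were tested in HepG2 hepatocellular carcinoma cells harbouring a stably integrated luciferase gene under control of 20 DREs. Increased reporter signal after 24 h treatment at 37C was taken as AhR activation.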

Measured: Potency

C[C@@H]1CN(c2c(F)c(N)c3c(=O)c(C(=O)O)cn(C4CC4)c3c2F)C[C@H](C)N1
not listed: [19] | [20]
inactive: all other assays above

CCOc1ccc(NC(N)=O)cc1
not listed: [11] | [12] | [18] | [19] | [20]
inactive: all other assays above

NNS(=O)(=O)c1ccc(Oc2ccc(S(=O)(=O)NN)cc2)cc1
not listed: [20]
inactive: all other assays above

CC(=O)OC1C2(C)CCC(C2)C1(C)C (configuration not stated)
not listed: [6] | [10] | [11] | [14] | [17] | [18] | [20]
inactive: all other assays above

O=[N+]([O-])c1nccn1CO[C@@H](CO)[C@H](O)CO
not listed: [2] | [12] | [16] | [17] | [18]
inactive: all other assays above

CC/C=C\CCOC(=O)CCCCC
not listed: [6] | [11] | [13] | [15] | [17] | [18] | [20]
inactive: all other assays above

NC1=NCC2c3ccccc3Cc3ccccc3N12 (configuration not stated)
inactive: [1] | [20] | [2] | [7] | [8] | [9] | [12] | [14] | [16] | [18]

NC(=O)Cc1cccc(C(=O)c2ccccc2)c1N
not listed: [11] | [16] | [19] | [20]
inactive: all other assays above

CCOc1ccc(OCC)c(Cl)c1
not listed: [5] | [9] | [14] | [17] | [18] | [19] | [20]
inactive: all other assays above

CN1CCN(C2=Nc3cc(F)ccc3Cc3ccccc32)CC1
not listed: [2] | [6] | [10] | [16] | [17]
inactive: all other assays above

CN1CCC[C@@H]1Cc1c[nH]c2ccc(CCS(=O)(=O)c3ccccc3)cc12
not listed: [2] | [3] | [4] | [12] | [13] | [15]
inactive: all other assays above

CC(=O)OC(C)OC(C)=O
not listed: [4] | [20]
inactive: all other assays above

Cc1ncc(CO)c(CN)c1O
not listed: [6] | [11] | [12] | [13] | [15] | [17] | [18] | [20]
inactive: all other assays above

CCCCNC(=S)NCCCC
active: [9] 23.6 µM
inactive: [1] | [20] | [3] | [4] | [7] | [8] | [12] | [14] | [16] | [18]

COc1cc2c(cc1N)oc1ccccc12
not listed: [5] | [9] | [10] | [11] | [12] | [14] | [17] | [20]
inactive: all other assays above

Cn1cnc2c(F)c(Nc3ccc(Br)cc3Cl)c(C(=O)NOCCO)cc21
not listed: [6] | [10] | [11] | [12] | [16] | [20]
inactive: all other assays above

CCCCCCCCCC#N
not listed: [10] | [13] | [15] | [17] | [18] | [20]
inactive: all other assays above

CN(C)C(=O)NC1(c2ccccc2)CCN(CCC[C@]2(c3ccc(Cl)c(Cl)c3)CCCN(C(=O)c3ccccc3)C2)CC1
active: [1] 6.51 µM | [7] 14.6 µM | [14] 11.7 µM
inactive: [20] | [5] | [8] | [9] | [19] | [16] | [17]
